Compound activity: PubChem BioAssay, National Center for Advancing Translational Sciences (NCATS)
Rows were chosen to be rich in hits. Some 21% of all compounds tested hit in one or more screens of this group.
Pf growth 48h = inhibits P. falciparum growth in the first generation, 48 h | P. falciparum luciferase growth in erythrocytes, 48 h | Potency, µM (highest dose often 28.7 µM), for the others: at the top dose activity change, negative = inhibition, actives largely listed as inhibitors | 5.9% of 310,000 active; note: potency is the fitted concentration of half-maximal effect; % is set by controls: 0 for no effect and ±100 for the full control effect
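Here the parasites carry a stable luciferase gene and grow inside erythrocytes in Albumax-based RPMI medium with compound for one erythrocytic cycle. Activity is scored as loss of luminescent signal.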
Shiga inhibitor = blocks Shiga toxin action in Vero cells | Vero cells, Shiga toxin protein synthesis inhibition reporter | inhibition, % at 38.7 µM | 9.2% of 290,000 active | AID 2315; in the data active = inhibition mostly above about 28%, no sharp cut-off; inactive = mostly below about 43%; note: 0% is about no effect
Sm TGR block = inhibitors of Schistosoma mansoni thioredoxin glutathione reductase | purified TGR, DTNB reduction, TNB absorbance 405 nm | Potency, µM (top dose mostly 114 µM), without a hit: top-dose activity change, negative = inhibition, hits mostly inhibitors | Q962Y6 | 3% of 360,000 active; note: potency is the fitted concentration of half-maximal effect; % is set by controls: 0 for no effect and ±100 for the full control effect; nearly all actives have a fitted effect of over 60% in size
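Kinetic colorimetric format: TGR-catalysed, NADPH-driven DTNB reduction monitored via TNB absorbance. Enzyme dispensed at 20 nM; compound exposure 15 min at room temperature before reaction start.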
NS1 function inh = inhibitors of influenza NS1 protein function; Potency, µM (highest dose often 46.1 µM), inactives show at the highest dose activity, positive = more growth; 0.4% of 270,000 active; AID 2326; calls by dose curve; note: potency is the fitted concentration of half-maximal effect; actives are rising curves; nearly all actives have a fitted effect of over 50% in size
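Growth recovery, yeast-based: influenza A NS1 expressed in S. cerevisiae causes slow growth, and suppressors are detected by OD600. The parent strain without NS1 is used as positive control.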
CHX counter = counter-screen for Shiga toxin inhibitors: cycloheximide protein synthesis inhibition; max response, %; AID 2314; cell reporter, cycloheximide protein synthesis inhibition counterscreen; 12% of 300,000 active; in the data active = max response mostly above about 13%, no sharp cut-off; inactive = mostly below about 14%; note: read at 38.3 µM for the half of the compounds with a filed dose; 0% is about no effect
Pf growth 96h = P. falciparum growth inhibition at 96 hour, primary screen for plastid delayed-death inhibitors. P. falciparum luciferase reporter growth, 96 h. Potency, µM (series often up to 28.7 µM), inactives show at the highest dose activity change, negative = inhibition, hits mostly inhibitors. 6.9% of 320,000 active. AID 504834; note: potency is the fitted concentration of half-maximal effect; % is set by controls: 0 for no effect and ±100 for the full control effect
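Luminescence readout: decreased luciferase signal marks inhibited growth of reporter-expressing P. falciparum in infected red cells (2% hematocrit, 0.05% parasitemia final), exposed to compound two generations (96 h, 37 C, 5% CO2).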
* marks the source's active call; other numbers are inactive results; i = inactive; u = inconclusive; x = not tested or not shown; [ ] = remark or other dose. Unless noted, calls come from the whole dose curve; as a rule, active = well fitted curve in the direction sought with a large enough effect; inconclusive = small, poorly fitted or top-dose-only effect, or another doubt; inactive = no such curve, though single readings can be large; an effect the other way counts as inactive or inconclusive.

SMILES	Pf growth 48h	Shiga inhibitor	Sm TGR block	NS1 function inh	CHX counter	Pf growth 96h
CC(NC(=O)c1ccc2nc[nH]c2c1)c1ccccc1 (stereo not given)	10%	-9	0%	4%	-2	41%
Cc1ccc(C)c2[nH]c(=O)c(CN(CCN3CCOCC3)Cc3nnnn3CC3CCCO3)cc12 (stereo not given)	-23%	-12	20µM*	-6%	-3	77%
CCc1ccc(NC(=S)Nc2cc(OC)c(NC(=O)C(C)C)cc2OC)cc1	0%	16	0%	-3%	23*	u
O=S(=O)(c1ccc(F)cc1)N1CCC(Oc2cccc(C(F)(F)F)c2)CC1	x	x	-2%	x	x	x
Cc1nc(C(=O)NC2CCOCC2)sc1C1(C)CC(c2ccccc2)=NO1 (stereo not given)	40%	22	-10%	-4%	11*	33%
Cc1ccc(C(=O)c2cn(CC(=O)NC3CCCCC3)c3nc(C)ccc3c2=O)cc1	x	x	-3%	x	x	x
COc1ccc(-c2[nH]ncc2CN(Cc2nccn2C)C(C)C)c(F)c1	-7%	7	30%	0%	-2	22%
O=C(c1ccc(N2CCCC2)c([N+](=O)[O-])c1)N1CCN(S(=O)(=O)c2ccccc2)CC1	10µM*	x	-12%	x	x	u
COc1ccc(NC2=NC(C)(CO)CS2)cc1 (stereo not given)	u	40	2%	-1%	14*	32%
CN(C)CCCNc1cc(-c2ccccc2)nc2cc(-c3cccc(F)c3)nn12	u	-33	100µM*	-5%	-9	-14%
Cc1noc(C)c1S(=O)(=O)NCCCN1CCN(Cc2ccccc2)CC1	10%	-17	-16%	2%	-4	4.7µM*
O=C(N=c1nc2ccccn2s1)c1ccccc1	256%	152*	-9%	11µM*	41*	7%
O=S(=O)(c1ccccc1F)N1CCN(Cc2cc3c(cc2Br)OCCO3)CC1	u	x	1%	x	x	8.3µM*
CC(=O)c1cccc(NC(=O)c2noc3c2CCc2ccccc2-3)c1	i	66*	-2%	x	35*	-29%
COc1ccc(Cl)cc1NC(=O)Cn1ccn(-c2cc(C)cc(C)c2)c(=O)c1=O	x	x	8%	x	x	x
Cn1c(=O)c(-c2cc(Br)ccc2N)nc2ccccc21	x	60	-24%	-9%	33*	-24%
COc1ccc2nc(SCCN(C)C)[nH]c2c1	19%	6	-6%[57.1 µM]	-1%	4	25%
Nc1nn2cc(-c3ccccc3)nc2c2ccccc12	i	70*	1%	x	30*	259%
S=C(NCCc1ccccn1)Nc1ccc(Cl)cc1Cl	1%	42	1%	-2%	14*	26%
O=C(NC(=S)Nc1cc(S(=O)(=O)N2CCOCC2)ccc1N1CCOCC1)C1CCCC1	-29%	-21	19%	x	-5	u
Cc1csc(C(=O)O)c1-n1cccc1	1%	5	5%	5%	-1	u
COC(=O)c1ccc(NC(=O)c2cccc(C)c2[N+](=O)[O-])cc1	57%	49	-4%	-4%	22*	-10%
CC(C)NC(=O)c1onc(CSc2nc3ccccc3[nH]2)c1C(=O)NC(C)C	8%	-3	0%	-15%	-2	0%
Cc1noc(NS(=O)(=O)c2ccc(NC(=O)C(CC(C)C)N3C(=O)c4ccccc4C3=O)cc2)c1C (stereo not given)	7%	25	2%	0%	-2	32%
CCOC(=O)/C(=C/C=C1\Sc2cc(OCC)c(OCC)cc2N1CC)C(C)=O	7.4µM*	11	-17%	x	-2	-2%
CC/C(=N\Nc1nncc2ccccc12)c1ccc(F)cc1	6%	71*	6%	1%	47*	0%
CCOc1ccccc1N=NC1C(=O)N(C(N)=S)N=C1C (stereo not given)	x	-2	-2%	10%	-2	11%
COc1ccc(CN2CCNC(=O)C2CC(=O)NC2Cc3ccccc3C2)c(OC)c1 (stereo not given)	16%	-8	-10%	2%	-5	2%
Cc1cccc(OCc2nnc(SCC(=O)N3CC(=O)Nc4ccccc43)o2)c1	u	-14	-1%	x	2	0%
Cc1ccc(-c2cc(C(=O)N3CCCC(C(F)(F)F)C3)c3ccccc3n2)o1 (stereo not given)	u	x	28µM*	x	x	u
